In PubChem BioAssay (NCATS):
Values without a mark were called inactive. Records with an inconclusive call do not appear. Entries that show only a call come without a potency. Activity calls are given as the source filed them. Unless noted, the call rests on the fitted dose curve; in most records, active means well fitted curve in the direction sought with a large enough effect; inconclusive means small, poorly fitted or top-dose-only effect, or another doubt; inactive means no such curve, though single readings can be large; an effect the other way counts as inactive or inconclusive.

Experiments:
[1] = biological target: Tyrosine-protein kinase Yes (Homo sapiens) (UniProt P07947); experiment: qHTS for small molecule inhibitors of Yes1 kinase: Primary Screen (AID 686947); further: nearly all actives have a fitted effect of over 60% in size; further: potency means the concentration at half of the fitted maximal effect
Method in brief: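 Yes1 (4 nM) preincubated 20 min with compound, then 60 min room-temperature reaction with 0.1 mM ATP and 0.3 mg/mL poly(E4Y) in pH 7.5 Tris, 10 mM MgCl2. ADP measured by ADP-Glo luminescence, normalised to enzyme/no-enzyme controls.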

[2] = qHTS for small molecule inhibitors of Yes1 kinase: Counter Assay (AID 686950);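 further: no kinase present so only ADP-Glo detection of a fixed ADP amount is tested; luminescence from ADP-Glo reporting ADP in a fixed ATP and ADP mixture; series mostly up to about 77 µM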
Method in brief: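 Luminescence read-out from ADP-Glo quantifies a fixed ADP amount (0.02 mM ADP with 0.08 mM ATP) after 60 min at room temperature; signal is normalized between DMSO wells with ATP/ADP and with 0.1 mM ATP alone.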

[3] = qHTS for Inhibitors of Ubiquitin-specific Protease USP2a Using CHOP2 as the Reporter: K633 Counterscreen (AID 652168); further: series mostly up to about 57 µM
Method in brief: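 Cell-free interference counterscreen without USP2a: compounds pinned into enzyme-free buffer (20 mM Tris pH 8, 2 mM beta-mercaptoethanol, 0.05% Chaps), then DiUb K48-4IQF substrate added (100 nM stock); fluorescence read kinetically, Ex 525/Em 598.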

[4] = qHTS for Inhibitors of Ubiquitin-specific Protease USP2a Using CHOP2 as the Reporter: Cytotox Assay (AID 652170); settings: HCT116 viability, CellTiter-Glo luminescence, 72 h; further: potency means the concentration at half of the fitted maximal effect; nearly all actives have a fitted effect of over 70% in size
Method in brief: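 HCT116 human colon cancer cells, 600 per well in DMEM with 10% FBS, exposed to compounds for 72 hr at 37 deg C. ATP measured by CellTiter-Glo luminescence, normalized to DMSO cells and no-cell background.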

[5] = biological target: Ubiquitin carboxyl-terminal hydrolase 2 (Homo sapiens) (UniProt O75604); experiment: qHTS for Inhibitors of Ubiquitin-specific Protease USP2a Using CHOP2 as the Reporter: K484 Substrate (AID 652173); settings: USP2 cleavage of DiUb K48 IQF substrate, fluorescence;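 further: cleavage of internally quenched K48 di-ubiquitin substrate measured as rising fluorescence over time; potency means the concentration at half of the fitted maximal effect; nearly all actives have a fitted effect of over 70% in size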
Method in brief: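 USP2 (dispensed at 5 nM) was pinned with compounds, then DiUb K48 internally quenched fluorescent substrate (dispensed at 100 nM) was added. The buffer was 20 mM Tris pH 8, 2 mM beta-mercaptoethanol and 0.05% CHAPS. Cleavage was read kinetically as rising fluorescence, Ex 525/Em 598.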

[6] = qHTS assay for small molecule activators of the nuclear factor-kappa B (NF-kB) signaling pathway (AID 651749; active means well fitted activation curve with a large enough effect in the signal ratio; the % refers to the signal ratio; further: series mostly up to about 77 µM); settings: NF-kB-bla ME-180 cells, beta-lactamase FRET ratio, 16 h; stronger effect = higher value
Method in brief: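 Readout: beta-lactamase reporter driven by an NF-kB response element, detected fluorescently as loss of FRET. Cells were the ME-180 line, treated 16 hr at 37C with pin-transferred compound.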

[7] = qHTS assay for environmental chemicals that activate the Aryl hydrocarbon Receptor (AhR) signaling pathway (AID 651777); settings: 1A2-DRE human hepatoma cells, luciferase, 24 h; stronger effect = higher value; further: nearly all actives have a fitted effect of over 15% in size
Method in brief: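 1A2-DRE human hepatoma reporter line; 1,200 cells/well; cmpd or DMSO 24 h, 37 C/5% CO2; One-Glo 30 min RT; luciferase lum.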

[8] = biological target: Peroxisome proliferator-activated receptor alpha (Homo sapiens) (UniProt Q07869); experiment: qHTS assay for small molecule agonists of the peroxisome proliferator-activated receptor alpha (PPARalpha) signaling pathway (AID 651778); settings: PathHunter PPARalpha complementation, chemiluminescence, 6 h; stronger effect = higher value
Method in brief: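 Chemiluminescence from complemented enzyme reported PPARalpha activation in cells after 6 hr of compound treatment at 37 C. The detection reagent was incubated for 60 min at room temperature, and compounds were scored as agonists.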

[9] = qHTS assay for small molecule agonists of the antioxidant response element (ARE) signaling pathway measured by Nrf2-dependant transcriptional activity (AID 720636; active means well fitted curve in the direction sought with a large enough effect in the repeat runs; an effect the other way counts as inactive or inconclusive;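 further: HepG2 cells with an ARE-driven luciferase reporter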)
Method in brief: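 Cells: ARE-luc HepG2 with Nrf2-responsive luciferase. Medium contained 1% dialyzed FBS. Compound exposure lasted 16 hr at 37 C and 5% CO2, followed by ONE-Glo luciferase detection.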

[10] = qHTS assay for small molecule agonists of the antioxidant response element (ARE) signaling pathway measured by Nrf2-dependant transcriptional activity - cell viability counter screen (AID 720653; active means well fitted curve in the direction sought with a large enough effect in the repeat runs; an effect the other way counts as inactive or inconclusive); settings: ARE-bla HepG2 viability, CellTiter-Glo ATP luminescence, 16 h; stronger effect = lower value
Method in brief: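 Cytotoxicity counter screen: intracellular ATP quantified by CellTiter-Glo luminescence in the same ARE-bla HepG2 plates, after 16 h compound exposure and a 2 h beta-lactamase substrate step.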

[11] = qHTS assay for cell viability of HEK293 cells (AID 743288); settings: ATP luminescence (CellTiter-Glo), 18 h, stronger effect = lower value; further: nearly all actives have a fitted effect of over 50% in size
Method in brief: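 Total intracellular ATP, measured with a luciferase-coupled reagent, indicates the number of viable HEK293 cells. Exposure to test chemicals lasts 18 h at 37 C in 1,536-well format at 2,000 cells/well.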

[12] = qHTS assay for cell viability of the p53RE-bla HCT-116 cell line (AID 743292); further: nearly all actives have a fitted effect of over 55% in size
Method in brief: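 HCT-116 p53RE-bla cells seeded 4,000/well; 5 h at 37 C; compound (DMSO) added; 16 h at 37 C; CellTiter-Glo added, 30 min RT; luminescence read.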

[13] = qHTS Assay for Identifying Gametocytocidal Compounds (AID 743244); further: potency means the concentration at half of the fitted maximal effect;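 on max response: actives lower the fluorescent signal which means gametocytes are killed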; settings: P. falciparum 3D7 stage III-V gametocytes, alamarBlue, 72 h; max response: stronger effect = lower value
Method in brief: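 Compounds are pinned into medium, gametocytes (stage III–V, 3D7, 20,000 cells/well) added, and plates held 72 h at 37 °C in 5% CO2. AlamarBlue follows for 24 h before fluorescence reading.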

Tyrosine-protein kinase Yes (Homo sapiens), sequence (P07947 whole entry, looked up): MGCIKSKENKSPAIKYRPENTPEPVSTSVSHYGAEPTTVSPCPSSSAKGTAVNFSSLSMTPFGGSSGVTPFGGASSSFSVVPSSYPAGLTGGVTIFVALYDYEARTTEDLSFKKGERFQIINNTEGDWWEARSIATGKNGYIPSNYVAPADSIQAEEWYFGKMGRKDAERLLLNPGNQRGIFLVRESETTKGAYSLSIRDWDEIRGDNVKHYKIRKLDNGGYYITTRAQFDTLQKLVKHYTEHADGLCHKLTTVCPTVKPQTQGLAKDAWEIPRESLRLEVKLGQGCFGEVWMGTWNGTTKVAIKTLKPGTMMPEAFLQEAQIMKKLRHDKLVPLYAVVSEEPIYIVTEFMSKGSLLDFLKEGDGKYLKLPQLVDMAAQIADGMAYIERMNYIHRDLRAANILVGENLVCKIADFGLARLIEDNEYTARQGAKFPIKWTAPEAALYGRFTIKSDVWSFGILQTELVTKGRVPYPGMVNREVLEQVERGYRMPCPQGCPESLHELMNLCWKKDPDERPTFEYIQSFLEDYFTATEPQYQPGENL
Ubiquitin carboxyl-terminal hydrolase 2 (Homo sapiens), sequence (O75604 whole entry, looked up): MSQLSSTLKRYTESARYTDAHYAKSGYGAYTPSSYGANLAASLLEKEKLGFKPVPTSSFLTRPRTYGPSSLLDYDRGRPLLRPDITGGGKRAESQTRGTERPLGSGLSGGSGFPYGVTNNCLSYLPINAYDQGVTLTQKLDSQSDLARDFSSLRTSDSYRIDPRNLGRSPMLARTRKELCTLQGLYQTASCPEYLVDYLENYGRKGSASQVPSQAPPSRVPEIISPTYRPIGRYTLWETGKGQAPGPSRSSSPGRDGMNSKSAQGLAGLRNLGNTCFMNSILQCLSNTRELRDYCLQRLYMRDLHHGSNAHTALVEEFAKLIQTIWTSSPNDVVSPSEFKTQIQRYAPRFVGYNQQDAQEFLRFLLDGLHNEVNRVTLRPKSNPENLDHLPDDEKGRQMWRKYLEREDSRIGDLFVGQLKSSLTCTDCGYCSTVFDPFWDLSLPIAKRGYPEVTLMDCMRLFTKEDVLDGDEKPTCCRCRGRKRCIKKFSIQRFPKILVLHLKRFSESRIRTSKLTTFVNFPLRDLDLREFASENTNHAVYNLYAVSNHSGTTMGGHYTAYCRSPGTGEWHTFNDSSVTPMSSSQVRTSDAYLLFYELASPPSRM
Peroxisome proliferator-activated receptor alpha (Homo sapiens), sequence (Q07869 whole entry, looked up): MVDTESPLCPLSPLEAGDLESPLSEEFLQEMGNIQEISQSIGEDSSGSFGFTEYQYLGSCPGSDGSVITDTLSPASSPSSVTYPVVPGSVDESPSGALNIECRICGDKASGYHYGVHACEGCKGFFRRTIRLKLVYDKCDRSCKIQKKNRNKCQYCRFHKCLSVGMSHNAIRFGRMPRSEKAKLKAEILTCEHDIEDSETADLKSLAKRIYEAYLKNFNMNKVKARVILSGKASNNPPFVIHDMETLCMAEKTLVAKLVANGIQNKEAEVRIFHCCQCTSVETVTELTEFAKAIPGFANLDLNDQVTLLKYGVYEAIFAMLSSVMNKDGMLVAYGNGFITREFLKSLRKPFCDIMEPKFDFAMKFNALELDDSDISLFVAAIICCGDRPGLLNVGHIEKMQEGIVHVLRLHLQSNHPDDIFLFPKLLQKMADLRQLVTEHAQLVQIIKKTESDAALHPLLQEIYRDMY

With `NC(=O)c1c(OCc2c(F)cc(Br)cc2F)nsc1NC(=O)NCCCCN1CCCC1` the Potency [1] was 1.9 nM (active).

For `CCCCN1CCC(CNC(=O)c2c3n(c4ccccc24)CCCO3)CC1`, the Potency [1] was “inactive”.

With `Cn1c(=O)n(-c2ccc(C(C)(C)C#N)cc2)c2c3cc(-c4cnc5ccccc5c4)ccc3ncc21` the Potency [1] was “inactive”.

In the case of `CCOc1cc2ncc(C#N)c(Nc3ccc(F)c(Cl)c3)c2cc1NC(=O)C=CCN(C)C`, the Potency [1] was 43.4 nM (active).

In the case of `CC(C)(C)c1cc(NC(=O)Nc2ccc(-c3cn4c(n3)sc3cc(OCCN5CCOCC5)ccc34)cc2)no1`, the Potency [1] was “inactive” and the outcome [2] was “inactive”.

With `Cc1cccc(C=NNc2cc(N3CCOCC3)nc(OCCc3ccccn3)n2)c1` the Potency [1] was “inactive” and the outcome [2] was “inactive”.

For `CN1CCN(c2cc(C(=O)Nc3ccc4c(c3)-c3c(c(C(N)=O)nn3-c3ccc(F)cc3)CC4)c(Cl)cn2)CC1`, the Potency [1] was “inactive”.

In the case of `Cn1cncc1[C@@](N)(c1ccc(Cl)cc1)c1ccc2c(c1)c(-c1cccc(Cl)c1)cc(=O)n2C`, the Potency [1] was “inactive”.

With `Cc1cn(-c2cc(NC(=O)c3ccc(C)c(Nc4nccc(-c5cccnc5)n4)c3)cc(C(F)(F)F)c2)cn1` the Potency [1] was “inactive” and the outcome [2] was “inactive”.

In the case of `Cc1ccc(S(=O)(=O)Nc2cc(Cl)ccc2C(=O)Nc2nc(-c3ccccc3)cs2)cc1`, the outcome [3] was “inactive”, the Potency [4] was 5260 nM (active) and the Potency [5] was 1220 nM (active).

In the case of `COCCn1c2c([n+](Cc3cnccn3)c1C)C(=O)c1ccccc1C2=O`, the Potency [1] was “inactive” and the outcome [2] was “inactive”.

In the case of `Nc1ccc(C(=O)c2cc3c(ccc4ccccc43)[nH]2)cc1`, the Potency [1] was 30700 nM (active) and the outcome [2] was “inactive”.

Molecule `O=C(O)CCCc1c[nH]c2ccccc12` has an activation [6] of -1.42%, an activation [7] of 1.2% and a max response [8] of -0.171%. The outcome [9] was “inactive”, the max response [10] was 0.64% and the max response [11] was -3.33%. The outcome [12] was “inactive”.

With `CN(C)CCCN=c1c2ccccc2n(C)c2[nH]c(=O)n(C)c(=O)c12` the Potency [1] was “inactive”, the outcome [2] was “inactive” and the Potency [13] was 14800 nM (active).

With `Cc1cnc(Nc2ccc(F)cc2Cl)nc1-c1c[nH]c(C(=O)N[C@H](CO)c2cccc(Cl)c2)c1` the Potency [1] was “inactive”, the outcome [2] was “inactive” and the max response [13] was -28.2%.

With `Cc1ccc(C(=O)Nc2cccc(C(F)(F)F)c2)cc1-c1ccc2nc(NCCN3CCOCC3)ncc2c1` the Potency [1] was 7.7 nM (active) and the outcome [2] was “inactive”.

For `CC1(C)CCC(c2ccc(Cl)cc2)=C(CN2CCN(c3ccc(C(=O)NS(=O)(=O)c4ccc(N[C@H](CCN5CCOCC5)CSc5ccccc5)c(S(=O)(=O)C(F)(F)F)c4)cc3)CC2)C1`, the Potency [1] was 30700 nM (active).

In the case of `CCC[C@H](NC(=O)C(C#N)=Cc1cccc(Br)n1)c1ccccc1`, the Potency [1] was “inactive”.

In the case of `O=C(c1ccc(Nc2nccc(-c3cc4ccccc4s3)n2)cc1)N1CCC(N2CCCC2)CC1`, the Potency [1] was 68.8 nM (active) and the outcome [2] was “inactive”.

With `Cc1cc(Nc2cc(NC(=O)c3c(Cl)cccc3Cl)ccn2)nc(N)n1` the Potency [1] was 194 nM (active) and the outcome [2] was “inactive”.

With `CC(C)[C@H](C(=O)Nc1ccc(C(=O)NO)cc1)c1ccccc1` the Potency [1] was “inactive” and the outcome [2] was “inactive”.

For `CCCCCN(CCC12CC3CC(CC(C3)C1)C2)C(=O)NCCCc1ccncc1`, the Potency [1] was “inactive” and the outcome [2] was “inactive”.

In the case of `C[C@@H]1CN(CC(=O)Nc2ccc3c(c2)Cc2cccc(-c4cc(=O)cc(N5CCOCC5)o4)c2S3)C[C@H](C)O1`, the Potency [1] was “inactive” and the outcome [2] was “inactive”.

For `CC1(O)CC(c2nc(-c3ccc4ccc(-c5ccccc5)nc4c3)c3c(N)nccn23)C1` (centres undefined), the Potency [1] was 1730 nM (active) and the outcome [2] was “inactive”.

In the case of `Cc1ccc(C(N)=O)cc1Nc1nccc(-c2cn(C(C)C)c3cnccc23)n1`, the Potency [1] was 547 nM (active) and the outcome [2] was “inactive”.

In the case of `CN1CC[C@@H](c2c(O)cc(O)c3c(=O)cc(-c4ccccc4Cl)oc23)[C@@H](O)C1`, the Potency [1] was 34500 nM (active).

In the case of `O=C(C=Cc1cccc(S(=O)(=O)Nc2ccccc2)c1)NO`, the Potency [1] was 1.7 nM (active) and the outcome [2] was “inactive”.

For `N#CCNC(=O)c1ccc(-c2ccnc(Nc3ccc(N4CCOCC4)cc3)n2)cc1`, the Potency [1] was 972 nM (active) and the outcome [2] was “inactive”.

In the case of `Fc1cc(-c2cccc3ncc(-c4cnn(C5CCNCC5)c4)nc23)cc(F)c1CN1CCOCC1`, the Potency [1] was 308 nM (active) and the outcome [2] was “inactive”.

For `O=C(Nc1cc(C(F)(F)F)cc(C(F)(F)F)c1)c1cc(Cl)ccc1O`, the Potency [1] was “inactive”.

With `COc1cc2c(Oc3ccc(-c4cnc(Nc5ccc(F)cc5)n(C)c4=O)cc3F)ccnc2cc1OCCCN1CCOCC1` the Potency [1] was 137 nM (active) and the outcome [2] was “inactive”.

In the case of `CCN(CC)CCCCNc1ncc2cc(-c3cc(OC)cc(OC)c3)c(NC(=O)NC(C)(C)C)nc2n1`, the Potency [1] was 9720 nM (active).

With `O=c1[nH]nc(Sc2ncc([N+](=O)[O-])s2)n1-c1ccc2c(c1)OCCO2` the Potency [1] was “inactive”, the outcome [2] was “inactive” and the Potency [13] was 7430 nM (active).
